# Nrf2 inh: Nrf2 qHTS screen for inhibitors; A549 ARE-Fluc reporter, luciferase luminescence, 18-24 h; actives 2.1% (n = 360,000); AID 504444, 2011; Potency, µM (top dose mostly 46 µM), for inactives: at the top dose activity change, negative = inhibition, most hits filed as inhibitors; note: % is set by controls: 0 for no effect and ±100 for the full control effect; nearly all actives have a fitted effect of over 60% in size
#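 Concentration-response testing used A549 ARE_Fluc cells at 5000 cells/well. Following an 18-24 h compound incubation, viability was read by fluorescence (Ex 405/Em 525) and luciferase output by luminescence.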
# S2 tox: Viability Counterscreen for Primary qHTS for Inhibitors of ATXN expression; S2 cells (HEK-293 line with an ATXN2-luciferase reporter) viability, CellTiter-Fluor protease fluorescence, 24 h; Potency, µM (series often up to 56.7 µM), most hits filed as cytotoxic; actives 0.49% (n = 400,000); note: nearly all actives have a fitted effect of over 40% in size
# ATXN2 expr inh: Primary qHTS for Inhibitors of ATXN expression | HEK-293 ATXN2-luciferase reporter, luminescence, 24 h | Potency, µM (doses to about 57 µM), for the others: top-dose activity change, negative = inhibition, usual class: inhibitors | actives 0.72% (n = 360,000); note: % is set by controls: 0 for no effect and ±100 for the full control effect; nearly all actives have a fitted effect of over 55% in size
#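 ATXN2-luciferase reporter cells (luciferase flanked by upstream and downstream ATXN2 gene portions) were treated 24 h at 37 °C with compounds at up to 57 uM. SteadyGlo luminescence gave expression; GF-AFC fluorescence gave viability.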
# A549 viability: Nrf2 qHTS screen for inhibitors: counterscreen for cytotoxicity; actives 0.16% (n = 390,000); A549 ARE-Fluc cells, CellTiter-Fluor viability, 18-24 h; Potency, µM (titrated, usually from 46 µM), for inactives: at the highest dose activity change, negative = cytotoxicity, actives largely listed as inhibitors; AID 504648, 2011; note: % is set by controls: 0 for no effect and ±100 for the full control effect
#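 Cytotoxicity counterscreen: CellTiter-Fluor fluorescence was measured in A549 ARE_Fluc cells after 18-24 h of compound exposure in a concentration series. The subsequent BugLite luminescent read reports ARE-luciferase activity.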
# Nrf2 ARE act: qHTS of Nrf2 Activators | AREc32 ARE-luciferase reporter (MCF7-derived line), luminescence, 24 h | Potency, µM (doses to about 46.1 µM), without a hit: at the top dose activation, usual class: activators | actives 0.31% (n = 410,000) | AID 624171, 2012; note: % of control where 0% means no effect; nearly all actives have a fitted effect of over 65% in size
#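 AREc32_Fluc, 1000 cells/well, OPTI-MEM + 5% FBS, o/n 37 deg C 5% CO2; 23 nL cpd by pin tool, 24 hr; Steady-Glo 30 min RT, luminescence.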
# Numbers without * were called inactive; i = inactive; u = inconclusive; x = no result shown; ! = not active in a repeat; [ ] = remark or other dose. A selection: hits, their analogues and other compounds. The true share with any hit is near 2.9%. Calls come from the whole dose curve; as a rule, active = well fitted curve in the direction sought with a large enough effect; inconclusive = small, poorly fitted or top-dose-only effect, or another doubt; inactive = no such curve, though single readings can be large; an effect the other way counts as inactive or inconclusive. Potency is the fitted concentration of half-maximal effect.
SMILES,Nrf2 inh,S2 tox,ATXN2 expr inh,A549 viability,Nrf2 ARE act
Cc1sc(NC(=O)c2ccco2)c(C(c2cccnc2)N2CCN(c3ccc(F)cc3)CC2)c1C (stereo unspecified),15µM*,i,-30%,-12%,-1%
CCCCCc1cc(=O)oc2c(C(CCN3CCCCC3)c3ccc4c(c3)OCO4)c(OC)cc(OC)c12 (stereo unspecified),14%,18µM*,32µM*,-13%,-4%
CCOc1ccc(N2CC(NC(=O)c3ccc(Cl)cc3)CC2=O)cc1 (stereo unspecified),x,x,x,4%,-1%
Cc1nn(C)c(C)c1Nc1ccc(N2C(=O)C3CC=CCC3C2=O)cc1[N+](=O)[O-] (stereo unspecified),21µM*,i,-15%,-17%,5%
COC(=O)Cn1cc(/C=C/c2cc[n+](C)cc2)c2ccccc21,-30%,u,4%,u,2%
O=C(C1CCC(CNS(=O)(=O)c2ccc(Br)s2)CC1)N1CCN(c2ccccc2)CC1 (stereo unspecified),u,i,-5%,-1%,0%
CC1(c2nnc(-c3ccc(Cl)cc3)o2)CC(c2ccc([N+](=O)[O-])cc2)=NO1 (stereo unspecified),0%,i,7%,6%,-1%
COc1ccc(Br)cc1C(=O)Nc1ccc(N2CCN(S(C)(=O)=O)CC2)cc1,18µM*,i,-2%,-18%,2%
COC(=O)c1cc(C(=O)OC)n(Cc2ccc(F)cc2)c1C,10%,i,10%,1%,0%
CN(C)c1nc(Cc2ccc(NC(=O)c3ccc(C(F)(F)F)cc3)cc2)nc(N(C)C)c1CC(=O)O,x,x,2%,x,x
CCOC(=O)c1ccc(N2C(=O)C3CC=CCC3C2=O)cc1 (stereo unspecified),10%,i,25%,2%,0%
CCc1c(C#N)c(SCCC(=O)Nc2ccc(F)cc2)nc2c1C(=O)CC(C)(C)C2,18µM*,u,u,u,0%
O=C(Nc1cccc(S(=O)(=O)C(F)F)c1)c1ccc(S(=O)(=O)N2CCCCC2)cc1,16µM*,i,-11%[11.3 µM],u,1%
CC(NNC(=S)N1CCCCCC1)c1ccc2ccccc2n1 (stereo unspecified),x,x,8.9µM*,x,0%
O=C(c1cc(-c2ccc(Br)cc2)n[nH]1)N1CCN(C(=O)c2ccccc2Br)CC1,26µM*,u,x,-14%,6%
CCc1ccc(NC(=O)Cn2c(=O)c3cccn3c3ccccc32)cc1,23µM*!,u,x,4%,12%
COc1ccc(NC(=O)c2cccc(OC(=S)N3CCOCC3)c2)cc1,u,u,x,4%,4%
Cc1ccc(C)c(N(C)C(=O)Cc2c(C(=O)O)[nH]c3ccc(Cl)cc23)c1,-10%,i,-10%,2%,-1%
CCOC(=O)C1=C(C)NC2=C(C(=O)c3ccccc32)C1c1ccc([N+](=O)[O-])o1 (stereo unspecified),1%,i,40%,-15%,14µM*
O=C(Nc1ccc(F)cc1)c1cccc(N2C(=O)C3C4C=CC(C5CC45)C3C2=O)c1 (stereo unspecified),15µM*,u,-23%,-12%,0%
CN(C)CCN1CCN(c2cccc(Cl)c2)C1=O,x,i,17%,x,x
COc1ccccc1NC(=O)C1=C(C)N(c2ccccc2)C(=S)NC1c1cccc(C(F)(F)F)c1 (stereo unspecified),15µM*,i,-24%,-7%,0%
Cc1ccc(NS(=O)(=O)c2ccc(-c3cc(C)no3)cc2)c(Br)c1,23µM*,x,x,0%,0%
O=C(O)C1=CO[C@@H](O[C@@H]2O[C@H](CO)[C@H](O)[C@H](O)[C@H]2O)[C@@H]2C(CO)=CC[C@H]12,x,x,2%,x,x
CCN(CC)c1ccc(/C=N/NC(=O)c2cccc(S(=O)(=O)Nc3ccccc3OC)c2)c(O)c1,23µM*,x,u,-19%,-1%
SMILES,Nrf2 inh,S2 tox,ATXN2 expr inh,A549 viability,Nrf2 ARE act
Cc1ccc(C)c(N2CCN(C(=O)c3cc4c(C)nc5ccccc5c4o3)CC2)c1,10%,u,x,0%,-1%
S=C(Nc1ccccc1)N1CCCCCC1,1%,i,4%,-1%,-1%
Cc1cc2nn(-c3ccccc3)nc2cc1NC(=O)c1cccs1,19%,i,48%,-17%,7.1µM*
COc1ccccc1-c1cc2c(c(OC)c1)OCCN(C(=O)Cn1nc(-c3ccccc3)c3ccccc3c1=O)C2,x,i,x,x,x
CC(=O)NC(C)c1ccc(Oc2ccc(OC(C)C)cc2)cc1 (stereo unspecified),x,x,11%,x,x
COc1cccc(C(=O)N2CCc3c(C(=O)NC(C)c4ccco4)c(OC)cc(=O)n3CC2)c1OC (stereo unspecified),x,i,x,x,x
Cc1nn(C)c(C)c1NC(=O)COc1ccc(F)cc1Br,23µM*,i,-21%,1%,0%
CC=C(C)C(=O)O[C@H]1C(C)=C[C@]23C(=O)[C@@H](C=C(CO)[C@@H](O)[C@]12O)[C@H]1[C@@H](C[C@H]3C)C1(C)C,x,x,-15%,x,x
CC(=O)N1CCc2cc(S(=O)(=O)Nc3cccc(C(F)(F)F)c3)ccc21,9.2µM*,i,u,2%,-1%
CCOC(=O)c1ccc(NC(=O)CCc2nc(-c3ccccc3Cl)no2)cc1,16µM*,i,u,-19%,0%
COc1ccc(NC(=O)Nc2nnc(-c3ccccc3F)s2)cc1,u,i,6%,-5%,u
COc1ccccc1-c1nc2cc(C(=O)NC[C@H]3CCc4ccccc4O3)cc(NC(C)=O)c2n1C,x,i,x,x,x
Oc1c(N=Nc2ccccn2)ccc2ccccc12,u,10µM*,7.9µM*,u,9%
CCCCOCCCNC(=O)C[C@@H]1C[C@@]2(C(=O)OCC)CCCC=C2N(Cc2cccc3ccccc23)C1=O,x,35µM*,u,x,-2%
Cc1ccc(NC(=O)Nn2cnnc2)cc1Cl,2%,i,-7%,0%,-1%
c1ccc(CCc2nnc3n2CCN(Cc2ccc4ccccc4n2)CC3)cc1,x,i,x,x,x
Clc1ccc2c(N3CCN(CCCN4CCN(c5ccnc6cc(Cl)ccc56)CC4)CC3)ccnc2c1,x,x,-7%[25.6 µM],x,x
CC(=O)c1c(C)[nH]c(C(=O)OCC(=O)Nc2cc(Cl)ccc2[N+](=O)[O-])c1C,u,u,u,-11%,8%
Cc1cc2c(s1)c1cnn(Cc3cc(F)c(F)c(F)c3)c(=O)c1n2C,12%,x,x,-13%,x
Cn1c(=O)c2cn(Cc3ccc(Cl)cc3)cc2n(C)c1=O,12µM*,i,6%,16%,0%

# Screening data (PubChem)
